Measurements: PubChem BioAssay (NCATS)
Inconclusive results are not listed. The source made the active and inactive calls. Calls come from the whole dose curve; as a rule, active = well fitted curve in the direction sought with a large enough effect; inconclusive = small, poorly fitted or top-dose-only effect, or another doubt; inactive = no such curve, though single readings can be large; an effect the other way counts as inactive or inconclusive.

Tests used:
[1] = biological target: Glutathione peroxidase 1 (Homo sapiens) (UniProt P07203); assay: Primary qHTS Assay for Inhibitors of Recombinant Selenoprotein Glutathione Peroxidase 1 (GPX1) (AID 1845191); note: nearly all actives have a fitted effect of over 65% in size; for activity, negative = inhibition: % is set by controls: 0 for no effect and ±100 for the full control effect
Glutathione peroxidase 1 (Homo sapiens), sequence (P07203 whole entry, looked up): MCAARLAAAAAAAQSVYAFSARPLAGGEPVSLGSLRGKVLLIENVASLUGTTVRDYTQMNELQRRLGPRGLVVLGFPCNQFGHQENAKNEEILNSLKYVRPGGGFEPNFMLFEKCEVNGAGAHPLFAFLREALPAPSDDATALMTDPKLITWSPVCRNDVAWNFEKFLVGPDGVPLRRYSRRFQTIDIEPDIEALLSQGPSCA
Outline: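 GR-coupled assay: compounds preincubated 30 min at room temperature with GPX1, then reaction started with CHP; final 10 nM GPX1, 1 mM GSH, 0.5 mM CHP, 0.5 mM NADPH, 100 nM GR, 0.01% BSA, pH 7.5 Tris buffer. NADPH fluorescence (340/450 nm) read at 0 and 15 min.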

[2] = biological target: Phospholipid hydroperoxide glutathione peroxidase GPX4 (Homo sapiens) (UniProt P36969); assay: Primary qHTS Assay for Inhibitors of Recombinant Selenoprotein Glutathione Peroxidase 4 (GPX4) (AID 1845192); note: nearly all actives have a fitted effect of over 65% in size; for activity change, negative = inhibition: series mostly up to about 50 µM; % is set by controls: 0 for no effect and ±100 for the full control effect
Phospholipid hydroperoxide glutathione peroxidase GPX4 (Homo sapiens), sequence (P36969 whole entry, looked up): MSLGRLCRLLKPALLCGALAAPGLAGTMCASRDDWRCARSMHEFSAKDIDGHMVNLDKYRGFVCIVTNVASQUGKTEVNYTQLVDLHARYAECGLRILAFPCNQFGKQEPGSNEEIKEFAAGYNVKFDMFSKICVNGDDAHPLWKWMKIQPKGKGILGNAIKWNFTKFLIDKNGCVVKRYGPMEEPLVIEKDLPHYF
Outline: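 GR-coupled assay: recombinant GPX4 preincubated 30 min with compound at room temperature; final 200 nM GPX4, 1 mM GSH, 0.5 mM cumene hydroperoxide, 0.5 mM NADPH, 100 nM GR, 0.01% BSA, pH 7.5 Tris. NADPH fluorescence (340/450 nm) read at 0 and 15 min.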

[3] = biological target: Luciferin 4-monooxygenase (Photinus pyralis) (UniProt P08659); assay: Primary firefly luciferase (FLuc) qHTS assay for identification of artifact compounds. (AID 1845220); note: nearly all actives have a fitted effect of over 60% in size;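 for activity change, negative = inhibition: series mostly up to about 54 µM; plate controls were DMSO vehicle for no effect and no enzyme for full effect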
Outline: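 D-luciferin and ATP (10 uM each, final) in Tris acetate buffer pH 7.6 were incubated with compounds for 15 min at room temperature. The reaction was started with 10 nM Photinus pyralis luciferase and luminescence read after 5 min. Percent inhibition was fitted to a 4-parameter Hill equation.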

[4] = Primary fluorescence-based thiol-reactive (MSTI) qHTS assay for identification of artifact compounds. (AID 1845221); note: nearly all actives have a fitted effect of over 65% in size; note: potency is the fitted concentration of half-maximal effect;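 for activity change, negative = thiol reactive: series mostly up to about 54 µM; thiol-reactive compounds lower the probe fluorescence signal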
Outline: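 Thiol-reactive compounds detected by quenching of 4 uM MSTI fluorescence (525/598 nm) after 1 h room-temperature dark incubation in PBS pH 7.4, 2% DMSO. qHTS titration; percent inhibition Hill-fitted against Acetyl-MSTI/MSTI controls.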

[5] = test system: Nanoluciferase (engineered Oplophorus gracilirostris luciferase); assay: Primary Nanoluciferase (NLuc) qHTS assay for identification of artifact compounds. (AID 1845222);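 note: series mostly up to about 54 µM; 0% = DMSO and -100% = no enzyme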
Outline: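 Diluted conditioned medium from NLuc-expressing S16 cells treated with compounds for 15 min at room temperature, then Nano-Glo substrate added; luminescence read after 5 min. Percent inhibition versus no-enzyme and DMSO controls fitted to 4-parameter Hill equation.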

[6] = Primary redox qHTS assay for identification of artifact compounds. (AID 1845223);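 note: 0% = DMSO and 100% = reference compound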
Outline: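 Amplex Red (25 uM) and HRP (250 mU/mL) in HBSS, with compounds for 15 min, then 250 uM DTT for 30 min, room temperature, dark. Fluorescence 525/598 nm read; normalized to DMSO and 10 uM DA3003; Hill fit.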

C[C@H]1[C@H](C)CC[C@]2(C(=O)O)CC[C@]3(C)C(=CCC4[C@@]5(C)C[C@@H](O)[C@H](O)C(C)(C)C5CC[C@]43C)[C@H]12 (some centres not stated)
inactive: Potency [1] | Potency [2] | Potency [3] | Potency [4] | Potency [5]

COc1ccc(Oc2c(Cl)cnn(C3c4ccccc4-c4ccccc43)c2=O)cc1
inactive: Potency [1] | Potency [2] | Potency [3] | Potency [4] | Potency [5]

O=C(/C=C/N1C[C@@H]2C[C@@H]1CN2c1ccccn1)c1ccccc1O
inactive: Potency [1] | Potency [2] | Potency [3] | Potency [4] | Potency [5]

COc1ccc(CC(NC(C)=O)C(=O)O)cc1 (configuration not stated)
inactive: Potency [1] | Potency [2] | Potency [3] | Potency [5]
active: Potency [4] 4.74 µM

CC(=O)OCC1=C[C@@H]2OC(=O)C3=CO[C@@H](O[C@@H]4O[C@H](CO)[C@@H](O)[C@H](O)[C@H]4O)[C@H]1[C@@H]32
inactive: Potency [1] | Potency [2] | Potency [3] | Potency [4] | Potency [5] | Potency [6]

COc1cc(C)c(C(=O)O[C@@H]2[C@H](O)[C@@H](CO)O[C@H]2n2ccc(=O)[nH]c2=O)c(OC)c1
inactive: Potency [1] | Potency [2] | Potency [3] | Potency [4] | Potency [5] | Potency [6]

CC1=C2CC(C)(C)CC2C(O)C2=C(C1)C(=O)OC2O (configuration not stated)
inactive: Potency [1] | Potency [2] | Potency [3] | Potency [4] | Potency [5]

Cc1ncc(NC(=O)c2ccc(CN3CCN(C)CC3)c(C(F)(F)F)c2)cc1Nc1nccc(-c2cccnc2)n1
inactive: Potency [1] | Potency [2] | Potency [3] | Potency [4] | Potency [5]

Cc1onc(-c2ccccc2Cl)c1C(=O)N(C)c1ccc(Cl)cc1
inactive: Potency [1] | Potency [2] | Potency [3] | Potency [4] | Potency [5] | Potency [6]

CC(C)=CCC[C@](C)(O[C@@H]1O[C@H](CO[C@@H]2O[C@@H](CO)[C@H](O)[C@H]2O)[C@@H](O)[C@H](O)[C@H]1O)[C@H]1CC[C@]2(C)[C@@H]1[C@H](O)C[C@@H]1[C@@]3(C)CC[C@H](O[C@@H]4O[C@H](CO)[C@@H](O)[C@H](O)[C@H]4O[C@@H]4O[C@H](CO)[C@@H](O)[C@H](O)[C@H]4O)C(C)(C)[C@@H]3CC[C@]12C
inactive: Potency [1] | Potency [2] | Potency [3] | Potency [4] | Potency [5]

C[C@@H](NC(=O)c1cc(C(=O)N[C@@H](Cc2ccccc2)[C@H](O)CNC2CC2)cc(N(C)S(C)(=O)=O)c1)c1ccccc1
inactive: Potency [1] | Potency [2] | Potency [3] | Potency [4] | Potency [5] | Potency [6]

C/C=C1/[C@H](O[C@@H]2O[C@H](CO)[C@@H](O)[C@H](O)[C@H]2O)OC=C2C(=O)O[C@@H]3C[C@@H](C(C)CO)[C@H](COC(=O)C[C@H]21)[C@H]3C (some centres not stated)
inactive: Potency [1] | Potency [2] | Potency [3] | Potency [4] | Potency [5]

COc1ccc(/C=C/C(=O)N2CCCC2)cc1
inactive: Potency [1] | Potency [2] | Potency [3] | Potency [4] | Potency [5]

CC1(C)CC[C@]2(C(=O)O)CC[C@]3(C)C(=CCC4[C@@]5(C)C[C@@H](O)[C@H](O)[C@](C)(CO)C5CC[C@]43C)[C@@H]2[C@@H]1O (some centres not stated)
inactive: Potency [1] | Potency [2] | Potency [3] | Potency [4] | Potency [5] | Potency [6]

O=C(/C=C/c1ccccc1)O[C@@H]1[C@@H](CO)O[C@@](CO)(O[C@H]2O[C@H](CO)[C@@H](O)[C@H](O)[C@H]2O)[C@H]1O
inactive: Potency [1] | Potency [2] | Potency [3] | Potency [5] | Potency [6]
active: Potency [4] 2.92 µM

CC1(CO)CCCC2(C)C1C(OC(=O)c1ccccc1)CC1C(=O)OCC12O (configuration not stated)
inactive: Potency [1] | Potency [2] | Potency [3] | Potency [4] | Potency [5] | Potency [6]

CC/C=C/C=C/C1(C)OC(CC(CO)OC)=CC1=O (configuration not stated)
inactive: Potency [1] | Potency [2] | Potency [3] | Potency [4] | Potency [5] | Potency [6]

COc1cn(-c2ccc(-n3cccn3)cc2F)nc(-c2ccnn2-c2ccccc2)c1=O
inactive: Potency [1] | Potency [2] | Potency [3] | Potency [4] | Potency [5] | Potency [6]

CC(=O)O[C@@H](C[C@@H]1C=C(C)C(=O)O1)[C@H](C)[C@H]1CCC2[C@@]3(C)CC[C@H](O[C@@H]4O[C@H](CO)[C@@H](O)[C@H](O)[C@H]4O[C@@H]4O[C@@H](C)[C@H](O)[C@@H](O)[C@H]4O)C(C)(C)C3CC[C@@]2(C)[C@@]12COC(=O)C2 (some centres not stated)
inactive: Potency [1] | Potency [2] | activity change, negative = inhibition [3] -7.53% [at 11.6 µM] | activity change, negative = thiol reactive [4] 32.4% [at 11.5 µM] | activity, negative = inhibition [5] -4.12% [at 11.6 µM]

OCC(O)C(c1c[nH]c2ccccc12)c1c[nH]c2ccccc12 (configuration not stated)
inactive: Potency [1] | Potency [2] | Potency [3] | Potency [5]
active: Potency [4] 6.7 µM

O=C(OCC1=CC(Cl)C(O)C(OC(=O)c2ccccc2)C1O)c1ccccc1 (configuration not stated)
inactive: Potency [1] | Potency [2] | Potency [3] | Potency [4] | Potency [5] | Potency [6]

CC(C)NC(=O)c1ccc(C#Cc2ccncc2)cn1
inactive: Potency [1] | Potency [2] | Potency [3] | Potency [4] | Potency [5] | Potency [6]

CC1=C2C[C@H]3OC(=O)[C@H](O)[C@@]4(O)[C@@H](C)[C@@H](O)[C@H](O)C([C@@]2(C)[C@H](O)[C@@H](O)C1)[C@@]34C (some centres not stated)
inactive: Potency [1] | Potency [2] | Potency [3] | Potency [4] | Potency [5] | Potency [6]
